Each molecule was assayed against Alpha-bungarotoxin (Bungarus multicinctus) (UniProt P60615) (assay: alpha-bungarotoxin binders on microarray, profiling panel, artefact control for SMM control protein annotation, biochemical, small-molecule microarray, Alexa647 label, 635/667 nm fluorescence (AID 1117)). Settings: alpha-BTX-A647 binding fluorescence, higher = more signal.
Sequence of Alpha-bungarotoxin (Bungarus multicinctus) (P60615 whole entry, looked up): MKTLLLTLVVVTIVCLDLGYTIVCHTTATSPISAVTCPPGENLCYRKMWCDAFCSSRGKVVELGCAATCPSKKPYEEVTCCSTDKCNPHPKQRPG

Row | Structure (SMILES) | composite z-score
1 | COc1ccc(C(O)C2C=CC3C(=O)N(c4ccccc4)C(=O)C3N2Nc2ccc(C#N)cc2)c2ccccc12 (stereo not drawn) | 1.68
2 | NC(=O)NCC#Cc1ccc2c(c1)[C@]1(C(=O)N2)[C@H](C(=O)Nc2nc3ccccc3s2)[C@H]2C(=O)O[C@H](c3ccccc3)[C@H](c3ccccc3)N2[C@@H]1c1ccc(O)cc1 | 1.64
3 | COc1ccc(C#Cc2ccc3c(c2)[C@]2(C(=O)N3)[C@H](C(=O)N3CCc4cc(OC)c(OC)cc4C3)[C@H]3C(=O)O[C@H](c4ccccc4)[C@H](c4ccccc4)N3[C@@H]2c2ccc(O)cc2)cc1 | 1.04
